This test has as its system VDR:RXRa (NR concentration 270 nM, RXRa partner concentration 90 nM). Briefly: PBM binding z-score (relative to random genomic background probes); higher = stronger binding; sequences stand for … in GC…GCGATTGACAGCGTAGAATGAAGG
Here is the method: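 Protein-binding microarray (Agilent 4x180K custom design, double-stranded 60-nt probes: 5' GC cap, 34-nt variable region, 24-nt constant primer region; full probe sequence given). Purified or IVT nuclear receptor:RXRα heterodimers (3:1 NR:RXRα, mostly 270:90 nM) or homodimers were incubated for 1 h in PBS with 2% milk and no ligand, then detected with Alexa488 antibodies. Fluorescence from o1-orientation probes (~5 replicates averaged) was converted to z-scores against 500 random hg19 background probes. Variable regions are seed direct-repeat (DR0–DR5) sites, all their single-nucleotide variants and half-site ablations.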
Regarding CCTGCTAGGTAATGGTCAGCTAATCTACAGTATG, the PBM binding z-score was -0.407.
The figure for TCTTGTAGATCAATAGAGGTTATGAAAGTGCGCT is 1.92; for ATCGAAAGGTCGACGAGGTGAATATACACCGTTT it is 6.16; for CGAACTAGGTCACGGACAGTGAATCTCCGCACGC it is 2.74.
As to TCTCGAAGGACACGAAGGTCAGAGCTTTCCAGAG, the PBM binding z-score stood at 1.86.
To GATACAGGGTCAAGGCCAGAGTGCGCGTATTGAT belongs 4.23; to TCTAGTTGGTCAAAGGTCCCACACTCGAAATGCG, 1.12.
CTCGAAAGGTCGTGCTCAGGTGAGAATACCAAAC displayed a PBM binding z-score of 3.39.
The sequence ATCTCCAGGTAAGACTCAGTTCAGTGAAGAACGC came in with a PBM binding z-score of 1.05.
To CGTCAATGTTCAACTAAGGTAACGTAAAGCACGC belongs 0.565; to AGAATGAGGTTAAGATCAGGGCAACAGAATACAT, 2.23.
TAGCCTAGGTCATTCAGCGGCCAGTATAGAAAGC had a PBM binding z-score of 2.62.
In the case of ACTATTAGTTGACTTAGGGGAACCGATACGACGC, the PBM binding z-score was 0.378.
The figure for TCATATAGGTAAAGGTGAAAGTTGAACGATATGA is 1.58.
To AGAACGAGGGCACGCTGAGTTGATCGCAGAGTAG belongs 2.12; to TTACCAAGGTGAAAGGTCTTTGATGCACGCCTTG, 0.479; to GCTGCTAGGTCAGGTTCGTCAGCTAACGGGTACG, 1.44.
With CAAACTATGTCACCGGAAGGTCAAAGTCCGCATG, the PBM binding z-score came out at 3.84.
To AGAATGAGGTTATAGGTAGATCAGGGAAGAAAGT belongs 1.44; to AATACAGGGTCATCGTGGGCCAGAGTACGCACAG, 5.18; to CAGCCTAGGGCAGGGCCAGTATAGGAGGAACGTT, -0.885.
To CCTTACGGTTCACTCCAGGTTATAGCATCGGAGT belongs 3.4; to GCTTGCAGGCCATTTGGGTCACTCAATGACGGGC, 1.08; to AGAGCGAGGGCAATGAGTTGATAGCACGGGTGGC, 4.97.
In turn, ATATGTAGGTTATCGGGTGATTCAGTTTGCGCAT displayed a PBM binding z-score of 1.77.
Take TCTTTTAGTTGAAGGGCAACCGACGAGTCCGTTT: the PBM binding z-score was 0.995.
ATCTCTAGATAAAGTTCAGTGAAAGATCGATAGA gave a PBM binding z-score of 1.03.
Sequence AGTCAAAGTTCACTAGGTAACGTTAGATTCAGCT came in with a PBM binding z-score of 4.07.
Sequence CAGCCTAGGTCAGGGCCAGTGTAGGAGGAACGTT displayed a PBM binding z-score of 0.257.
As to CCGACTGGCGCATAAGGTTACCATAAGCCAGCCC, the PBM binding z-score was -0.0103.
To AAATGTAGGTTACATCCGGGTCATTCAGGCTATG belongs 4.17; to ATAATGAGGTTATTAAGATCAGGGAATTGCGGTC, 2.88; to TCTGCTAGGTCAACGATGGTCAGCTCATCTGCTA, 1.65.
The figure for CGAACTAGGTCAGAACACGACAGTGAAGGATGAT is 0.217.
Consider TAGCCCAGGTCATGGGCCAGTATACCACGCGAAC, for which the PBM binding z-score came out at 2.64.
To TCTAGCAGGCCAGAGGGTCACTCATGAGGTACGG belongs 1.4.
To TCTAGCAGGCAAGAGGGTCACTCAAGAGGTACGG belongs 2.01; to TCTTGCAGATCAACAGGAGGTTAAGAAAGATCGA, 0.489.
As to AATACAGGGGCACTAGGCCAGAGTAGGTACGAAT, the PBM binding z-score was 0.171.
The figure for TCGAGTAGGTTAGTCGGGGCATTCCGCCAACATA is 2.1.

The record behind these values is the supplement of paper PMC6555819.
